Each structure is given as a SMILES string. Inconclusive results are not listed. Some compounds were tested as several samples or in several runs, with calls that do not always agree. The source made the active and inactive calls. Rule for the calls, unless noted: active = hit-call score of the fitted dose curve at least 0.9, where 1 is the maximum; inconclusive = response in the unintended direction; inactive = score below 0.9.

Experiment [1] can be described thus: STM_H9_OrnCyssISnorm_ratio: Stemina devTOX quickPredict H9 human embryonic stem cell (hESC)-based Assay for Ornithine (ORN):Cystine (CYSS) Ratio (AID 2283714). The essentials: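 H9 hESC, 72h, q24h re-dose; last-day media → acetonitrile deproteinization → UPLC-HRMS. ORN:CYSS ratio from isotope-normalized EIC areas, vs 0.1% DMSO; MTX references on each plate.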

Experiment [2] in a line: CEETOX_H295R_MTT_cell_viability: Viability Assessment in the CeeTox HT-H295R MTT Assay (AID 2283718; active = hit-call score of the fitted dose curve at least 0.9, where 1 is the maximum; inactive = score below 0.9;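 for AC50: curve fitted both ways so AC50 may mark viability loss or gain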). The essentials:
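H295R cells prestimulated 48 h with 10 uM forskolin, then exposed 48 h to test chemical (0.1% DMSO final). Viability by MTT (0.5 mg/ml, 4 h, 37 C), absorbance 570/650 nm; percent change versus DMSO, bidirectional fit.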

A short description of experiment [3]: Tanguay_ZF_120hpf_ActivityScore_legacy: (Legacy) Oregon State University Tanguay Lab 120 Hour Post-fertilization zebrafish Assay Score for Activity (AID 2283742).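 For AC50: dechorionated Tropical 5D wild-type zebrafish embryos held singly per well; static exposure from 6 hpf until 120 hpf at 28 °C.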 The essentials:
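In this whole-embryo screen, dechorionated zebrafish were exposed from 6 hpf until 120 hpf at 28C under a 0.64% DMSO vehicle. Developmental malformations and death were recorded by brightfield microscopy as binary endpoints.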

Experiment [4] can be described thus: ACEA_AR_agonist_AUC_viability: ACEA Biosciences xCELLigence Real-Time Cell Analysis on Androgen Receptor Agonism for Viability (AID 2283775).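 For AC50: viability read 80 hours after compound addition.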 The essentials:
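22Rv1 cells; impedance growth kinetics; 8-pt 1:4 dilutions from 100 uM top final, ≤0.5% DMSO; n = 2; 80 h read; AUC viability, loss-of-signal vs DMSO.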

Experiment [5] can be described thus: ACEA_AR_antagonist_AUC_viability: ACEA Biosciences xCELLigence Real-Time Cell Analysis on Androgen Receptor Antagonism for Viability (AID 2283776).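 Note: 22Rv1 human prostate cancer cells growing on impedance electrode plates; area under impedance growth curve at 80 h after dosing as viability; hits lower the growth signal relative to DMSO meaning cytotoxicity.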 The essentials: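 22Rv1 prostate cells, continuous dosing up to 100 uM final (0.5% DMSO max), duplicate plates. Growth measured by impedance; AUC at 80 h, loss of signal vs DMSO.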
The target of experiment [6] is Luciferin 4-monooxygenase (Photinus pyralis) (UniProt P08659). In words: CCTE_Simmons_QuantiLum_inhib_2: CCTE's Firefly Luciferase Inhibition Assay, Simmons Lab (AID 2283767).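 For AC50: potency for inhibitors that lower luciferase luminescence relative to DMSO.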 The essentials:
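Eight test concentrations, 5 nM up to 87.5 uM final, preincubated 30min at 37C in the dark with purified luciferase (0.5% DMSO final). Detection reagent (150uM D-luciferin, 147uM dATP, 75uM CoA, pH 7.8) injected per well before kinetic luminescence read; three replicates.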

The target of experiment [7] is zebrafish Estrogen Receptor (ESR1), esr1 (gene 259252) (UniProt P57717). In words: ATG_zfER1_XSP1: Attagene TRANS-FACTORIAL Multi-Species (XSP1) HepG2 Assay for zebrafish Estrogen Receptor (ESR1) (AID 2283772). The essentials: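 Exogenous chimeric receptor-GAL4 activity is measured in transiently transfected human HepG2 liver cells after 24 h compound exposure. Reporter transcripts are detected by RT-PCR and fluorescent capillary electrophoresis, analysed for signal gain relative to DMSO.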

Experiment [8] has as its system zebrafish Estrogen Receptor (ESR2B), gene 317733. The experiment in a line: ATG_zfER2b_XSP1: Attagene TRANS-FACTORIAL Multi-Species (XSP1) HepG2 Assay for zebrafish Estrogen Receptor (ESR2B) (AID 2283773). The essentials:
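Human hepatoma HepG2, transiently transfected with multi-reporter units; exogenous zebrafish ESR2B-Gal4 activity measured. Exposure 24 h alongside 3 nM 6-alpha-fluorotestosterone to partly stimulate AR.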

Experiment [9] deals with frog Estrogen Receptor (ESR2), gene 100174814. The experiment in a line: ATG_frER2_XSP1: Attagene TRANS-FACTORIAL Multi-Species (XSP1) HepG2 Assay for frog Estrogen Receptor (ESR2) (AID 2283774). The essentials: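 Multiplexed TRANS-format reporter assay in human hepatoma HepG2: chimeric nuclear receptor-Gal4 activity reported as mRNA induction at 24 h, detected by fluorescent RT-PCR products on capillary electrophoresis and fitted upward from DMSO baseline.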

Experiment [10] relates to zebrafish Androgen Receptor (AR), gene 100005148. In words: ATG_zfAR_XSP1: Attagene TRANS-FACTORIAL Multi-Species (XSP1) HepG2 Assay for zebrafish Androgen Receptor (AR) (AID 2283771). The essentials: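 Gain-of-signal versus DMSO was measured as reporter transcripts quantified by RT-PCR, fluorescent labelling and capillary electrophoresis after 24 h chemical exposure. The cells were HepG2 expressing a chimeric zebrafish AR-GAL4, co-stimulated with 3 nM 6-alpha-fluorotestosterone.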

Experiment [11] relates to chicken Androgen Receptor (AR), gene 422165. The experiment in a line: ATG_chAR_XSP1: Attagene TRANS-FACTORIAL Multi-Species (XSP1) HepG2 Assay for chicken Androgen Receptor (AR) (AID 2283768). The essentials: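 Reporter mRNA read by RT-PCR with fluorescent labelling and capillary electrophoresis 24 h after chemical dosing of transiently transfected HepG2 cells. Chicken AR-Gal4 chimera, partially stimulated with 3 nM 6-alpha-fluorotestosterone; activity fitted upward relative to DMSO.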

Experiment [12] concerns frog Androgen Receptor (AR), gene 399456. In words: ATG_frAR_XSP1: Attagene TRANS-FACTORIAL Multi-Species (XSP1) HepG2 Assay for frog Androgen Receptor (AR) (AID 2283770). As to the method:
ATG_XSP1_multi-species_TRANS is a cell-based, multiplexed assay created by modifying the existing Attagene TRANS-FACTORIAL system to include a panel of nuclear receptors from some or all the following species: human (Homo sapiens), mouse (Mus musculus), frog (Xenopus laevis), zebrafish (Danio rerio), chicken (Gallus gallus), and turtle (Chrysemys picta). The ECOTOX-FACTORIAL format uses HepG2, a human liver cell line, with measurements taken at 24 hours after chemical dosing in a 24-well plate. Xsp1 included 3 nM 6-alpha-fluorotestosterone to partially stimulate the androgen receptor.ATG_frAR_XSP1 is one of 29 assay components measured or calculated from the ATG_XSP1_multi-species_TRANS assay. It is designed to make measurements of mRNA induction, a form of inducible reporter, as detected with fluorescence intensity signals by Reverse transcription polymerase chain reaction (RT-PCR) and Capillary electrophoresis technology.The assay endpoint ATG_frAR_XSP1 was analyzed in the positive analysis fitting direction relative to DMSO as the negative control and baseline of activity. […] Furthermore, this assay endpoint can be referred to as a primary readout, because this assay has produced multiple assay endpoints where this one serves a reporter gene function. […]

Chain of Luciferin 4-monooxygenase (Photinus pyralis) (P08659 whole entry, looked up): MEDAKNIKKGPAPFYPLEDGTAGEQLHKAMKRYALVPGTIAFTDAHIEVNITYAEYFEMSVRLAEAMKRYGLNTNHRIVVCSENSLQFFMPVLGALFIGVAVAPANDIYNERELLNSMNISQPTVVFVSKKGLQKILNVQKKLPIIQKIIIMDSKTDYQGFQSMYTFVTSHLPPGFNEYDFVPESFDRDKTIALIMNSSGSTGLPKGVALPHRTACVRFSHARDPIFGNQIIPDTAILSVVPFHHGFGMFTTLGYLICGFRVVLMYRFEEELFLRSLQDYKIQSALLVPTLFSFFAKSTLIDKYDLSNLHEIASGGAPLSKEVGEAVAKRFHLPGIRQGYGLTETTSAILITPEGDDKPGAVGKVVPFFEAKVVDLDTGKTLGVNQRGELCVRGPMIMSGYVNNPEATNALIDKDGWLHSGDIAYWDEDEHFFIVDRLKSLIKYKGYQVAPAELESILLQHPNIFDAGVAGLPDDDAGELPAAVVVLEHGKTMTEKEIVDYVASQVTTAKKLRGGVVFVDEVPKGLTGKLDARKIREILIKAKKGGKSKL
Chain of zebrafish Estrogen Receptor (ESR1), esr1 (gene 259252) (P57717 whole entry, looked up, the tested form may be a part): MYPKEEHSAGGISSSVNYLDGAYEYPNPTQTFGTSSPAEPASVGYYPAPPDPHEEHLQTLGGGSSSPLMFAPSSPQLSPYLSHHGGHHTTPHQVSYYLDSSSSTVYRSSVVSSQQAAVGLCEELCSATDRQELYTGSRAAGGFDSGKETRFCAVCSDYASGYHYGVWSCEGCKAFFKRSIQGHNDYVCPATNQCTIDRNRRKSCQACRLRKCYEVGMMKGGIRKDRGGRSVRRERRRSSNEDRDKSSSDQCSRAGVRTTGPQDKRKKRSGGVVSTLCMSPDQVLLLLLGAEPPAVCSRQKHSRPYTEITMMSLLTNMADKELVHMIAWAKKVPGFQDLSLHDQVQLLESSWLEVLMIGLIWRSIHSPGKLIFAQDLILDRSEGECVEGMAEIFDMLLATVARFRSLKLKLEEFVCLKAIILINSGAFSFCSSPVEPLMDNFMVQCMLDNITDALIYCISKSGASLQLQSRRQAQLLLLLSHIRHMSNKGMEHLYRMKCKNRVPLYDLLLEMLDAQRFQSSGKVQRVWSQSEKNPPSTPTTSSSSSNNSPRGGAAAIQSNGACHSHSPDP

Turning to `CCON=C(CC)C1=C(O)CC(c2c(C)cc(C)cc2C)CC1=O` (centres undefined), the result in experiment [1], in experiment [2], in experiment [3], in experiment [4] and in experiment [5] was inactive.
In the case of `CC1COC(Cn2cncn2)(c2ccc(Oc3ccc(Cl)cc3)cc2Cl)O1` (centres undefined), the AC50 (in general, the midpoint of the concentration-response curve, whichever way the signal moves) in experiment [1] was 3.88 µM (active); in [2], 0.0749 µM (active); in experiment [4], 44.8 µM (active); in experiment [5], 30.3 µM (active). The result in [3] and in experiment [6] was inactive.
For the compound `CN(C)C(=S)SSC(=S)N(C)C`, the concentration at half-maximal activity (AC50) in [1] was 16.2 µM (active); in [3], 9.8 µM (active); in experiment [6] it was 80.1 µM (active); in [4] it was 20 µM (active); in [5] it was 22.6 µM (active).
Turning to `CCCCNC(=O)n1c(NC(=O)OC)nc2ccccc21`, the concentration at half-maximal activity (AC50) in experiment [1] is 6.59 µM (active); in [2] it was 0.015 µM (active); in experiment [6], 21.5 µM (active); in [4], 45.6 µM (active); in experiment [5], 61.6 µM (active). The compound was called inactive in experiment [3].
On to `CCNc1nc(Cl)nc(NC(C)C)n1`, for which, in experiment [1], the AC50 is 50 µM (active). Moreover, the call in experiment [2], in [3], in experiment [4] and in experiment [5] was inactive.
For `CON(C)C(=O)Nc1ccc(Cl)c(Cl)c1`, the AC50 is 71.7 µM (active) in [1], 35.9 µM (active) in experiment [8], 29.1 µM (active) in experiment [9] and 15.8 µM (active) in experiment [5]. For the same compound, the result in [2], in experiment [3], in experiment [6], in experiment [7], in experiment [4] and in [5] was inactive.
`C=CC1(C)OC(=O)N(c2cc(Cl)cc(Cl)c2)C1=O` (centres undefined): the result in experiment [1], in experiment [2], in experiment [3], in [10] and in [9] was inactive. Also, the AC50 is 168 µM (active) in experiment [8], 38.5 µM (active) in [4] and 83.7 µM (active) in experiment [5].
Turning to `Oc1ccccc1-c1ccccc1`, the result in [2], in experiment [6] and in [4] was inactive. Further, the AC50 in [3] was 45.8 µM (active); in experiment [4] it was 50 µM (active); in experiment [5] it was 48.6 µM (active).
Turning to `CCOC(=O)CC(SP(=S)(OC)OC)C(=O)OCC` (centres undefined), the AC50 in experiment [1] was 80.9 µM (active); in [3], 29.2 µM (active); in experiment [4], 92.5 µM (active); in [5] it was 85.1 µM (active). Also, the call in [2] and in [6] was inactive.
With `COc1nc(NC(C)C)nc(NC(C)C)n1`, the concentration at half-maximal activity (AC50) in experiment [1] was 14.6 µM (active). Also, the compound was classed as inactive in experiment [2] and in experiment [3].
Turning to `COP(=S)(OC)Oc1nc(Cl)c(Cl)cc1Cl`, the compound was classed as inactive in experiment [2], in experiment [3], in [6], in [7] and in experiment [4]. Moreover, the AC50 was 3.31 µM (active) in experiment [11], 5.58 µM (active) in experiment [12], 46.6 µM (active) in experiment [8] and 61.6 µM (active) in experiment [9].

(Values after PubChem BioAssay (EPA / NIEHS).)
